In PubChem BioAssay AID1159580 (chemical genetic matrix, 2015):
Where “and” joins values, the source holds several entries; their conditions need not be identical. Equal values may be shown once. Out of some 5,500 compounds screened, about 2,000 (36%) were called active. Roughly 18% stayed inconclusive and do not appear here. Rule as the data show it: active = normalized growth mostly below about 0.91 (no sharp cut-off); inconclusive = no clear call, values can overlap the other calls; inactive = mostly above about 0.92. The list shows a part of the results.

Assay: chemical genetic growth profiling, strain panel (AID 1159580);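 also: tested at 20 µM; growth read once vehicle control cultures reached saturation at 30 °C; 1 = growth at the plate median or of vehicle wells; lower values mean less growth of the strain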
Details: S. cerevisiae deletion strains, growth OD

Measured: normalized growth

O=C(O)c1cccnc1C(=O)O
inactive: locus YAL013W, strain DEP1, active compounds read low 1.01 and 1.02 | locus YAL021C, strain ccr4, active compounds read low 1.02 | locus YAL026C, strain drs2, active compounds read low 1 | locus YAL030W, strain snc1, active compounds read low 0.999 | locus YAL040C, strain CLN3, active compounds read low 1.05 | locus YBL061C, strain skt5, active compounds read low 1 | locus YBR009C, strain hhf1, active compounds read low 1.03 | locus YBR021W, strain FUR4, active compounds read low 1.03 | locus YBR023C, strain chs3, active compounds read low 0.996 | locus YBR171W, strain sec66, active compounds read low 0.992 | locus YBR229C, strain ROT2, active compounds read low 1.03 | locus YBR231C, strain swc5, active compounds read low 1.04 | locus YBR279W, strain paf1, active compounds read low 0.998 | locus YCL011C, strain gbp2, active compounds read low 1.02 | locus YCL016C, strain dcc1, active compounds read low 1.01 | locus YCL029C, strain bik1, active compounds read low 0.991 | locus YCL061C, strain MRC1 (second series), active compounds read low 1 | locus YCL069W, strain vba3, active compounds read low 1 | locus YCR088W, strain abp1, active compounds read low 0.99 | locus YDL005C, strain med2, active compounds read low 0.98 | locus YDL035C, strain GPR1, active compounds read low 1.03 | locus YDL040C, strain nat1, active compounds read low 0.985 | locus YDL074C, strain BRE1, active compounds read low 1.07 | locus YDL101C, strain DUN1, active compounds read low 1.04 | locus YDL134C, strain PPH21, active compounds read low 1.03 | locus YDL185W, strain tfp1, active compounds read low 0.976 | locus YDL192W, strain arf1, active compounds read low 1 | locus YDR001C, strain nth1, active compounds read low 0.99 | locus YDR069C, strain doa4, active compounds read low 1 | locus YDR101C, strain arx1, active compounds read low 0.997 | locus YDR137W, strain rgp1, active compounds read low 1.01 | locus YDR150W, strain NUM1, active compounds read low 1.02 | locus YDR159W, strain sac3, active compounds read low 0.986 | locus YDR162C, strain NBP2, active compounds read low 1.02 | locus YDR195W, strain ref2 1.05 | locus YDR297W, strain sur2, active compounds read low 1 | locus YDR318W, strain mcm21, active compounds read low 0.997 | locus YDR334W, strain swr1, active compounds read low 0.979 | locus YDR335W, strain msn5, active compounds read low 1 | locus YDR363W, strain ESC2, active compounds read low 1.04 | locus YDR388W, active compounds read low 0.986 | locus YDR392W, strain spt3, active compounds read low 0.984 | locus YDR502C, strain sam2, active compounds read low 1.01 | locus YEL003W, strain gim4, active compounds read low 0.995 | locus YEL037C, strain rad23, active compounds read low 0.989 | locus YEL061C, strain CIN8 (second series), active compounds read low 0.979 | locus YEL061C, strain CIN8, active compounds read low 1.02 | locus YER002W, strain NOP16, active compounds read low 0.994 | locus YER015W, strain faa2, active compounds read low 1.01 | locus YER016W, strain bim1, active compounds read low 0.967 | locus YER110C, active compounds read low 1 | locus YER111C, strain swi4, active compounds read low 0.986 | locus YER155C, strain BEM2 (second series), active compounds read low 1.05 | locus YER155C, strain BEM2, active compounds read low 1.01 | locus YER167W, strain BCK2, active compounds read low 1.02 | locus YFR010W, strain ubp6, active compounds read low 1.03 | locus YGL078C, strain dbp3, active compounds read low 0.983 | locus YGL086W, strain mad1, active compounds read low 1.01 | locus YGL167C, strain pmr1, active compounds read low 1 | locus YGL173C, strain kem1, active compounds read low 1 | locus YGL227W, strain vid30, active compounds read low 0.972 | locus YGL240W, strain doc1, active compounds read low 1.01 | locus YGL248W, strain PDE1, active compounds read low 1.03 | locus YGL253W, strain hxk2, active compounds read low 1.01 | locus YGR078C, strain PAC10, active compounds read low 1.01 | locus YGR135W, strain pre9, active compounds read low 1.01 | locus YGR229C, strain SMI1, active compounds read low 1.04 | locus YGR252W, strain gcn5, active compounds read low 0.938 | locus YHR013C, strain ard1, active compounds read low 1 | locus YHR027C, strain rpn1, active compounds read low 1.02 | locus YHR030C, strain SLT2, active compounds read low 1.02 and 0.992 | locus YHR079C, strain IRE1 (second series), active compounds read low 0.981 | locus YHR079C, strain IRE1, active compounds read low 1 | locus YHR094C, strain hxt1, active compounds read low 0.983 | locus YHR129C, strain ARP1, active compounds read low 1.01 | locus YHR142W, strain chs7, active compounds read low 1.02 | locus YHR200W, strain rpn10, active compounds read low 0.984 | locus YIL066C, strain RNR3, active compounds read low 1.05 | locus YIL073C, strain SPO22, active compounds read low 1.01 | locus YIL125W, strain kgd1, active compounds read low 0.971 | locus YIR030C, strain dcg1, active compounds read low 0.998 | locus YJL092W, strain hpr5, active compounds read low 0.99 | locus YJL095W, strain BCK1 (second series), active compounds read low 1.01 | locus YJL095W, strain BCK1, active compounds read low 1.07 and 0.998 | locus YJL115W, strain asf1, active compounds read low 0.984 | locus YJL129C, strain trk1, active compounds read low 0.986 | locus YJL134W, strain LCB3, active compounds read low 1.01 | locus YJL154C, strain vps35, active compounds read low 0.998 | locus YJL164C, strain tpk1, active compounds read low 1.03 | locus YJL166W, strain qcr8, active compounds read low 1.03 | locus YJL168C, strain set2, active compounds read low 0.978 | locus YJL187C, strain SWE1 (second series), active compounds read low 1.05 | locus YJL187C, strain SWE1, active compounds read low 1 | locus YJR043C, strain POL32, active compounds read low 1.02
